Structures can show the parent of a compound that is named as a salt.
tested on: Saccharomyces cerevisiae BY4741 SeMeCo community; experiment: z-score of prototroph abundance vs DMSO median; higher = larger share of this subpopulation than in DMSO controls; details: 10 µM; 24 h; SM minimal medium; subpopulation (auxotrophy): Prototroph
Method: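 Fluorescent four-plasmid SeMeCo (self-establishing metabolically cooperating S. cerevisiae BY4741 community; plasmids pH-mRuby2, pL-mWasabi, pU-eCFP, pM-TagRFP657) was grown 24 h in minimal SM medium with each Selleck FDA-approved drug at 10 µM in 384-well plates. Cells were fixed and imaged by high-content confocal microscopy. For each auxotrophic subpopulation (and the prototroph), a z-score gives the deviation from the DMSO vehicle-control population median.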

Structure (SMILES)	z-score of prototroph abundance
CCCCc1oc2ccccc2c1C(=O)c1cc(I)c(OCCN(CC)CC)c(I)c1 [Amiodarone HCl]	-5.29
C[C@@H](O)[C@H]1C(=O)N2C(C(=O)O)=C(S[C@@H]3CN[C@H](CNS(N)(=O)=O)C3)[C@H](C)[C@H]12 [Doripenem Hydrate]	0.39
Cc1ncc([N+](=O)[O-])n1CC(C)O (stereo not given) [Secnidazole]	-0.48
Cc1nccn1CC1CCc2c(c3ccccc3n2C)C1=O (stereo not given) [Ondansetron HCl]	0.89
CN1CCCN=C1/C=C/c1cccc(O)c1 [Oxantel Pamoate]	1.15
Cc1cc(C)nc(O)n1.O=C(Nc1ccc([N+](=O)[O-])cc1)Nc1ccc([N+](=O)[O-])cc1 [Nicarbazin]	0.74
Cc1c(Nc2ncccc2C(=O)O)cccc1C(F)(F)F [Flunixin Meglumin]	0.11
CCCNCC(O)COc1ccccc1C(=O)CCc1ccccc1 (stereo not given) [Propafenone HCl]	0.15
O=C1c2cccc3c2[C@H](CCC3)CN1[C@@H]1CN2CCC1CC2 [Palonosetron HCl]	0.21
CC1(C)S[C@@H]2[C@H](NC(=O)Cc3ccccc3)C(=O)N2[C@H]1C(=O)O.CCN(CC)CCOC(=O)c1ccc(N)cc1 [Penicillin G Procaine]	-1.56
CCS(=O)(=O)CCn1c([N+](=O)[O-])cnc1C [Tinidazole]	0.58
CCC(=O)NS(=O)(=O)c1ccc(-c2c(-c3ccccc3)noc2C)cc1 [Parecoxib Sodium]	-1.76
COc1ccc2[nH]c([S+]([O-])Cc3ncc(C)c(OC)c3C)nc2c1 (stereo not given) [Omeprazole]	-0.07
O=c1cc(-c2ccc(O)c(O)c2)oc2cc(O)cc(O)c12 [Luteolin]	-0.73
Cc1ccc(Nc2c(F)cccc2Cl)c(CC(=O)O)c1 [Lumiracoxib]	1.08
C[N+]1(C)[C@@H]2C[C@@H](OC(=O)C(O)(c3cccs3)c3cccs3)C[C@H]1[C@@H]1O[C@@H]12 [Tiotropium Bromide hydrate]	0.56
C[C@]12CC[C@@H]3c4ccc(O)cc4C[C@@H](CCCCCCCCC[S+]([O-])CCCC(F)(F)C(F)(F)F)[C@H]3[C@@H]1CC[C@@H]2O (stereo not given in full) [Fulvestrant]	-1.17
O=C(c1ccc(OCCN2CCCCC2)cc1)c1c(-c2ccc(O)cc2)sc2cc(O)ccc12 [Raloxifene]	0.7
Cc1cccc(Nc2ccccc2C(=O)O)c1C [Mefenamic Acid]	0.48
CCCCCCCCc1ccc(CCC(N)(CO)CO)cc1 [Fingolimod]	2.04

Structure (SMILES)	z-score of prototroph abundance
CC#C[C@]1(O)CC[C@H]2[C@@H]3CCC4=CC(=O)CCC4=C3[C@@H](c3ccc(N(C)C)cc3)C[C@@]21C [Mifepristone]	-1.1
C#C[C@]1(OC(C)=O)CC[C@H]2[C@@H]3CCC4=C[C@@H](OC(C)=O)CC[C@@H]4[C@H]3CC[C@@]21C [Ethynodiol diacetate]	0.6
CC(C(O)c1ccc(O)cc1)N1CCC(Cc2ccccc2)CC1 (stereo not given) [Ifenprodil Tartrate]	0.98
O=C1CCc2cc(OCCCCc3nnnn3C3CCCCC3)ccc2N1 [Cilostazol]	0.97
CC(=O)C1C(=O)C=C(C)OC1=O (stereo not given) [Sodium dehydroacetate]	-1.07
CCOC(=O)C1=C(COCCN)NC(C)=C(C(=O)OC)C1c1ccccc1Cl (stereo not given) [Amlodipine Besylate]	2.4
O=C1CN2Cc3c(ccc(Cl)c3Cl)N=C2N1 [Anagrelide HCl]	0.08
CCOC(=O)OC(C)OC1=C(C(=O)Nc2ccccn2)N(C)S(=O)(=O)c2ccccc21 (stereo not given) [Ampiroxicam]	0.81
CN1CCN(c2cc3c(cc2F)c(=O)c(C(=O)O)cn3-c2ccc(F)cc2)CC1 [Difloxacin hydrochloride]	0.85
CC(=O)N1CCN(c2ccc(OCC3COC(Cn4ccnc4)(c4ccc(Cl)cc4Cl)O3)cc2)CC1 (stereo not given) [Ketoconazole]	0.99
CCCc1nc(C)c2c(=O)nc(-c3cc(S(=O)(=O)N4CCN(CC)CC4)ccc3OCC)[nH]n12 [Vardenafil HCl Trihydrate]	-0.75
CC[C@H](C)C(=O)O[C@H]1C[C@@H](C)C=C2C=C[C@H](C)[C@H](CC[C@@H]3C[C@@H](O)CC(=O)O3)[C@H]21 [Lovastatin]	-1.34
CCOc1cc(N)c(Cl)cc1C(=O)NCC1CN(Cc2ccc(F)cc2)CCO1 (stereo not given) [Mosapride Citrate]	-0.84
CCCNC(C)C(=O)Nc1ccccc1C (stereo not given) [Prilocaine]	-0.27
COc1ccc(C(=O)NCc2ccc(OCCN(C)C)cc2)cc1OC [Itopride hydrochloride]	-0.3
NC(=O)Cc1cccc(C(=O)c2ccccc2)c1N [Nepafenac]	0.25
CN1C[C@@H]2C[C@H]1CN2c1cc2c(cc1F)c(=O)c(C(=O)O)cn2C1CC1 [Danofloxacin Mesylate]	0.27
N#Cc1ccc2[nH]cc(CCCCN3CCN(c4ccc5oc(C(N)=O)cc5c4)CC3)c2c1 [Vilazodone]	0.6
CN1CCOC(c2ccccc2)c2ccccc2C1 (stereo not given) [Nefopam HCl]	0.32
Clc1ccc(CSC(Cn2ccnc2)c2ccc(Cl)cc2Cl)cc1 (stereo not given) [Sulconazole Nitrate]	-9.61

From the supplement of paper PMC8975748
